The source of these data is PubChem BioAssay (NCI).

This is part of a sample that, as a whole, favours compounds with a hit. Of some 83,000 tested, about 20% had one in any assay.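 48-hour exposure, single concentration, 96-well plates; percent growth endpoint where 0 means no net growth. Active: below 10.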 Unmarked numbers belong to inactive results. Calls of active or inactive are those of the source.

This assay has as its system MDA-MB-468 breast. The experiment in a line: NCI-60 one-dose screen, 48 h (100 = growth as untreated, 0 = no growth, -100 = all killed). Conditions: 10 µM unless noted.
As for `Cc1cc(CC(=O)O)n(C)c1C(=O)c1ccc(Cl)cc1`, the growth was 101%.
In the case of `CN1CCN(c2nc(-c3cnc4ccccc4n3)cc3ccccc23)CC1` it was 9.21% (active); in that of `COc1ccc(C(=O)Cn2cnc3c(Nc4cc(C(=O)Nc5ccc(N6CCN(CCO)CC6)cc5)ccc4C)ncnc32)cc1`, 114%.
As to `CC(=O)Oc1ccc(C)cc1C`, the growth is 112%.
In the case of `O[C@H]1[C@H]2c3cc4c(cc3CN3CCC(=C[C@@H]1O)[C@H]23)OCO4` it was 20.7%; in that of `COc1ccc(CNc2ccc3nc(NC(=O)CN4CCCCCC4)sc3c2)cc1`, 46.8%.
For the compound `CCCCOc1ccc(S(=O)(=O)N2CCN(c3nccc(N4CCOCC4)n3)CC2)cc1`, the growth is 6.94% (active).
With `CCN(CC)c1ccc2c(c1)Oc1nc(N)c(C#N)c(N)c1C2Sc1ccc(C)cc1` (stereo not given) the figure was -88.4% (active); with `CC/C=C\C[C@H](O)C/C=C1/C(=O)C=C[C@@H]1C/C=C\CCCC(=O)OC(C)C`, -17% (active).
On to `Oc1ccc(N=Cc2ccccc2)cc1`, for which the growth was 53.9%.
For `Cn1c2c(c3ccccc31)CCN1C[C@@H]3CCCC[C@H]3C[C@@H]21`, the growth is -16.1% (active).
With `COc1cc(Cn2c(-c3ccccc3)cc3c2-c2oncc2CC3)cc(OC)c1OC` the figure was -20.5% (active); with `CCc1ccc(-c2nnc(COc3ccc(-c4nc5ccc(C)cc5[nH]4)cc3OC)o2)cc1`, 63.1%.
With `O=C(Nc1ccccc1)Oc1ccccc1-c1ccccc1` the figure was 101%; with `CC1=CC(=O)N(c2cccc3c(N4C(=O)C=C(C)C4=O)cccc23)C1=O`, 23.6%; with `O=C1C=C(c2ccccc2)C(O)(c2ccccc2)C1` (stereo not given), 108%.
For the compound `CCN(CC)c1ccc(/C=N/NC(=O)c2ccc(NS(C)(=O)=O)cc2)c(O)c1`, the growth was -10.8% (active).
As for `COc1cccc(/C=N/C(=S)NC2(C)C3CCC(C3)C2(C)C)c1O` (stereo not given), the growth was 57%.
In the case of `COc1ccc2c(O)c(/C=C3\N=Nc4ccccc43)oc2c1C[C@H]1CCNC[C@H]1F` it was 75.6%.
In the case of `COc1cc(NCCCCN=C(N)NC(N)=NC(C)C)c2ncccc2c1` it was -61.8% (active); in that of `CN1Cn2c(ccc2C(F)(F)F)C(=O)CS1(=O)=O`, 115%; in that of `CC(=O)Nc1nc2c(s1)CCc1c-2cn(S(=O)(=O)c2ccccc2)c1-c1ccccc1`, 61.6%.
In the case of `O=c1[nH]c2c(ccc3cnccc32)c2c1CCC2`, the growth was -60.5% (active).
As to `COc1cc2cc(Oc3ccc(NC(=O)Nc4ccc(Cl)c(Cl)c4)cc3)c(C)nc2cc1OC`, the growth is -16.7% (active).
With `N#Cc1c2ccccc2nc2ccccc12` the figure was 84.5%; with `COc1ccc(/C=C/C(=O)Nc2ccc(-c3nc4ccc(F)cc4s3)cc2)cc1`, -12.9% (active); with `CC1(c2ccccc2)CO1` (stereo not given), 110%.
Turning to `Cc1nn(-c2ccccc2)c(Oc2ccccn2)c1-c1nc2ccccc2s1`, the growth was 80%.
With `Nc1ncnc(Nc2ccc(C(F)(F)F)cc2)n1` the figure was 108%; with `NNc1ncnc2nc[nH]c12`, 36.8%; with `O=C1/C(=C\c2ccc(Br)cc2)CN(C(=O)c2ccccc2F)C/C1=C\c1ccc(Br)cc1`, -54.1% (active).
As for `Cc1ccc2c(Cn3cc(CSc4nc5ccccc5o4)nn3)cc(=O)oc2c1`, the growth is 113%.
As to `CC(C)c1ccc(Nc2n[nH]c(=S)s2)cc1`, the growth was 107%.
Regarding `Cc1ccc(-c2cn3cc([N+](=O)[O-])ccc3n2)cc1`, the growth is 56.3%.
With `OCC1OC2C(NC(=S)N2c2ccccc2)C(O)C1O` (stereo not given) the figure was 94.6%; with `Cc1ccc(C(=O)Nc2cccc(F)c2)cc1NC(=O)C1(c2ncnc3[nH]ccc23)CC1`, 85.8%; with `O=C(/C=C/c1ccc(C(F)(F)F)cc1)Nc1ccc(C=C2c3ccccc3C(=O)c3ccccc32)cc1`, 33.5%.
With `CN1C/C=C\CCOc2cccc(c2)-c2ccnc(n2)Nc2cccc(c2)C1` the figure was -58.2% (active); with `CCCCCCCCCCCCCCCCCC1=NCCN1CS(=O)(=O)O`, 99.2%.
As to `O=C(/C=C/c1cccc(Br)c1)c1ccccc1`, the growth was 84.9%.
